# Test results reported in PubChem BioAssay (NCI).
# The panel holds about 83,000 compounds, 20% with a hit somewhere; the sample as a whole holds those more often.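 A percent growth of 40 corresponds to 60% growth inhibition; 0 means no net growth; -100 means all cells died. Active threshold: below 10.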 Values without a mark were called inactive. Activity calls are given as the source filed them.
# Test system: UO-31 renal
# Assay: NCI-60 one-dose screen, 48 h (100 = growth as untreated, 0 = no growth, -100 = all killed)
# Conditions: 10 µM unless noted
row,Structure (SMILES),growth
1,CN(C)CCCCC(C(=O)CBr)(c1ccccc1)c1ccccc1,-56.1% (active)
2,CC/C=C\C[C@H]1CC=C2C(=O)C=C[C@@H]2CC=CCCCC(=O)O[C@@H](CCCCC)CC=C2C(=O)C=C[C@@H]2CC=CCCCC(=O)O[C@@H](CCCCC)CC=C2C(=O)C=C[C@@H]2CC=CCCCC(=O)O[C@@H](CCCCC)CC=C2C(=O)C=C[C@@H]2CC=CCCCC(=O)O1,9.76% [7.9 µM] (active)
3,Clc1ccc2c(NCCNc3nc(-c4ccccc4)cc(-c4ccccc4)n3)ccnc2c1,-94.3% (active)
4,Cc1ccc(N(CC(=O)Nc2ccc(S(=O)(=O)N3CCC(N4CCCC4)CC3)cc2)S(=O)(=O)c2ccc(Cl)cc2)cc1,38.1%
5,Oc1ccc(Nc2ccccc2)cc1,68.4%
6,CCCCCCCCNc1cccc2c1C(=O)c1ccccc1C2=O,92.2%
7,Cc1cc(N(CCCNc2ccnc3cc(Cl)ccc23)Cc2ccco2)nc(N2CCN(C)CC2)n1,47.5%
8,C=C1C(=O)O[C@H]2[C@H]1CC/C(Cn1cc(-c3ccc(OC)cc3)nn1)=C\CC[C@@]1(C)O[C@@H]21,-86.2% (active)
9,O=c1[nH]c2c3ccncc3cc(-c3cccc(Cl)c3)c2c2cnccc12,30.6%
10,O=C1CNCCN1,91.7%
11,COc1ccc(/C=C/C(=O)NCC(C)O)cc1 (stereo not drawn),81.9%
12,O=C1Nc2ccccc2/C1=C/c1cn(CCCn2c3ccccc3c(=O)c3ccccc32)c2ccccc12,44.6%
13,Cn1cc(-c2csc(-c3c[nH]c4ccc(F)cc34)n2)c2cccnc21,77.1%
14,Cc1cc(Cl)nc(N(CCCNc2ccnc3cc(Cl)ccc23)Cc2ccco2)n1,10.9%
15,COc1cc(/C=C/c2cc(/C=C/c3ccc(O)c(OC)c3)n(-c3ccc(Cl)cc3)c(=O)n2)ccc1O,64.9%
16,CC1(c2ccccc2)OC1C(=O)O (stereo not drawn),84.5%
17,COc1cc(/C=C2\C(=O)N(CC(O)COc3cc(O)c4c(=O)cc(-c5ccccc5)oc4c3)c3ccccc32)cc(OC)c1O (stereo not drawn),50.6%
18,Oc1cccc2oc(=S)[nH]c12,72.9%
19,COc1ccc2c(c1)c(-c1nc(-c3c[nH]c4ncccc34)cs1)cn2CCN,48.5%
20,C=C(C)[C@@H]1CC[C@]2(C(=O)N3CCCNCC3)CC[C@]3(C)[C@H](CC[C@@H]4[C@@]5(C)CCC(=O)C(C)(C)[C@@H]5CC[C@]43C)[C@@H]12,85.5%
21,Cc1ccc(NC2CC(=O)N(c3c(C)cc(C)cc3C)C2=O)c(C)c1 (stereo not drawn),81.2%
22,CC1c2ccccc2N(S(=O)(=O)c2ccccc2)C1C (stereo not drawn),75.7%
23,Nc1ccc(Cl)cn1,86.7%
24,CCc1nnc(NC(=O)c2ccoc2COc2ccccc2)s1,60.7%
25,Nc1c2c(nc3ccc(Br)cc13)CC(c1ccccc1)CC2=O (stereo not drawn),53.1%
26,CC(C)(C)n1cc(-c2ccnc(NCCCNS(=O)(=O)c3ccc(Cl)cc3)c2)c(-c2cccc(F)c2)n1,66.5%
27,COc1cc(/C=N/NC(=S)NNC(=S)NC2CCCCC2)cc(OC)c1OC,70.3%
28,COc1ccc2[nH]c(-c3ccc(Cl)cc3)cc(=O)c2c1,94.4%
29,Cc1cc(N(CCCNc2ccnc3cc(Cl)ccc23)Cc2ccco2)nc(Cl)n1,36.7%

# Test system: TK-10 renal
# Assay: as above
# Conditions: 10 µM unless noted
row,Structure (SMILES),growth
1,COc1cc2c3c(c4c5ccccc5[nH]c4c2c(OC)c1OC)C(=O)N(O)C3=O,80.1%
2,Cc1cc2nc3c4cc(O)ccc4n(CCN(C)C)c3nc2cc1C,5.14% (active)
3,Cc1csc(Nc2nc(-c3ccc(Cl)cc3)nc(C(Cl)(Cl)Cl)n2)n1,100%
4,Cc1cc(C)nc(NC(N)=NCCc2ccccc2)n1,75.6%
5,COc1cc(-c2c(C#N)c(-c3cccs3)nc3c2c(-c2ccccc2)nn3-c2ccccc2)ccc1O,101%
6,CN1CCN(c2ccc3nc(-c4[nH]ncc4Nc4ncnc5c4OCCCN5)[nH]c3c2)CC1,-62.7% (active)
7,COC(=O)[C@]12CC[C@@H](C)[C@H](C)[C@@H]1C1=CC[C@@H]3[C@@]4(C)C[C@@H](O)[C@H](O)[C@@](C)(CO)C4=CC[C@@]3(C)[C@]1(C)CC2,-17.7% (active)
8,O=C(NO)c1ccc(Cn2c(=O)n(-c3ccccc3)c(=O)c3ccccc32)cc1,28.1%
9,COC(=O)[C@]12CC[C@@H](C)[C@H](C)[C@@H]1C1=CC(=O)[C@@H]3[C@@]4(C)C[C@@H](O)[C@H](O)[C@@]5(C)COC(=C45)C[C@@]3(C)[C@]1(C)CC2,83.3%
10,Cn1cc(-c2csc(-c3cn(CCN)c4ccc(F)cc34)n2)c2cccnc21,121%
11,CN(C)CCCCC(C(=O)CBr)(c1ccccc1)c1ccccc1,-47.6% (active)
12,CC/C=C\C[C@H]1CC=C2C(=O)C=C[C@@H]2CC=CCCCC(=O)O[C@@H](CCCCC)CC=C2C(=O)C=C[C@@H]2CC=CCCCC(=O)O[C@@H](CCCCC)CC=C2C(=O)C=C[C@@H]2CC=CCCCC(=O)O[C@@H](CCCCC)CC=C2C(=O)C=C[C@@H]2CC=CCCCC(=O)O1,57.5% [7.9 µM]
13,Clc1ccc2c(NCCNc3nc(-c4ccccc4)cc(-c4ccccc4)n3)ccnc2c1,-8.38% (active)
14,Cc1ccc(N(CC(=O)Nc2ccc(S(=O)(=O)N3CCC(N4CCCC4)CC3)cc2)S(=O)(=O)c2ccc(Cl)cc2)cc1,112%
15,Oc1ccc(Nc2ccccc2)cc1,117%
16,CCCCCCCCNc1cccc2c1C(=O)c1ccccc1C2=O,98.3%
17,Cc1cc(N(CCCNc2ccnc3cc(Cl)ccc23)Cc2ccco2)nc(N2CCN(C)CC2)n1,117%
18,C=C1C(=O)O[C@H]2[C@H]1CC/C(Cn1cc(-c3ccc(OC)cc3)nn1)=C\CC[C@@]1(C)O[C@@H]21,-84.1% (active)
19,O=c1[nH]c2c3ccncc3cc(-c3cccc(Cl)c3)c2c2cnccc12,0.334% (active)
20,O=C1CNCCN1,100%

row,Structure (SMILES),growth
1,COc1ccc(/C=C/C(=O)NCC(C)O)cc1 (stereo not drawn),89.1%
2,O=C1Nc2ccccc2/C1=C/c1cn(CCCn2c3ccccc3c(=O)c3ccccc32)c2ccccc12,140%
3,Cn1cc(-c2csc(-c3c[nH]c4ccc(F)cc34)n2)c2cccnc21,69.7%
4,Cc1cc(Cl)nc(N(CCCNc2ccnc3cc(Cl)ccc23)Cc2ccco2)n1,41.7%
5,COc1cc(/C=C/c2cc(/C=C/c3ccc(O)c(OC)c3)n(-c3ccc(Cl)cc3)c(=O)n2)ccc1O,118%
6,CC1(c2ccccc2)OC1C(=O)O (stereo not drawn),102%
7,COc1cc(/C=C2\C(=O)N(CC(O)COc3cc(O)c4c(=O)cc(-c5ccccc5)oc4c3)c3ccccc32)cc(OC)c1O (stereo not drawn),137%
8,Oc1cccc2oc(=S)[nH]c12,106%
9,COc1ccc2c(c1)c(-c1nc(-c3c[nH]c4ncccc34)cs1)cn2CCN,71.9%
10,C=C(C)[C@@H]1CC[C@]2(C(=O)N3CCCNCC3)CC[C@]3(C)[C@H](CC[C@@H]4[C@@]5(C)CCC(=O)C(C)(C)[C@@H]5CC[C@]43C)[C@@H]12,127%
11,Cc1ccc(NC2CC(=O)N(c3c(C)cc(C)cc3C)C2=O)c(C)c1 (stereo not drawn),106%
12,CC1c2ccccc2N(S(=O)(=O)c2ccccc2)C1C (stereo not drawn),100%
13,Nc1ccc(Cl)cn1,106%
14,CCc1nnc(NC(=O)c2ccoc2COc2ccccc2)s1,108%
15,Nc1c2c(nc3ccc(Br)cc13)CC(c1ccccc1)CC2=O (stereo not drawn),85.7%
16,CC(C)(C)n1cc(-c2ccnc(NCCCNS(=O)(=O)c3ccc(Cl)cc3)c2)c(-c2cccc(F)c2)n1,111%
17,COc1cc(/C=N/NC(=S)NNC(=S)NC2CCCCC2)cc(OC)c1OC,147%
18,COc1ccc2[nH]c(-c3ccc(Cl)cc3)cc(=O)c2c1,93.4%
19,Cc1cc(N(CCCNc2ccnc3cc(Cl)ccc23)Cc2ccco2)nc(Cl)n1,62.6%
